Bioassay records from PubChem.
In the library only some 10% were active in any assay of this set; here they are far more common.
NPR1 antag: blocks ANP-stimulated signaling of human Npr1 receptor. actives 1.6% (n = 76,000). HEK293 hNpr1 GloSensor cGMP, ANP-stimulated luminescence. Potency, µM (highest dose often 46.3 µM), usual class: inhibitors. P16066; calls by dose curve; note: nearly all actives have a fitted effect of over 60% in size
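Compound pre-incubated 30 min at room temperature on GloSensor-loaded HEK293 cells stably carrying hNpr1 and the pGS-40F cGMP biosensor. Stimulation uses hNppA at 0.1 nM final; luminescence is taken at baseline and 20 min post-agonist.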
GPT2 inh: blocks human glutamate pyruvate transaminase 2 | Q8TD30 | Recombinant GPT2, coupled pyruvate oxidase/HRP Amplex Red fluorescence | Potency, µM (series often up to 57.7 µM), most hits filed as inhibitors | actives 0.25% (n = 100,000) | AID 1671188; note: nearly all actives have a fitted effect of over 60% in size
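Recombinant GPT2 (10ng/uL) with 250uM a-KG and 2mM L-alanine, 30 min at room temperature, in HEPES pH 7.5 buffer. Pyruvate detected by pyruvate oxidase/HRP/Amplex Red fluorescence after 30 min in the dark; AOA (50uM) as positive control.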
HEK cytotox: kills HEK 293 cells; HEK 293 viability, ATP luminescence (CellTiter-Glo), 48-72 h; Potency, µM (series often up to 115 µM), actives largely listed as inhibitors; actives 6.6% (n = 94,000); AID 1345083; note: nearly all actives have a fitted effect of over 60% in size
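Pintool-delivered compounds were incubated with HEK 293 cells (250 cells/well) at 37 degree Celsius for 48 or 72 hr. ATP-dependent luminescence (CellTiter-Glo) then reported remaining viable cells.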
Luciferase inh: Photinus pyralis luciferase inhibition; AID 1347043; actives 2.5% (n = 76,000); purified P. pyralis luciferase, luminescence, biochemical; Potency, µM (doses to about 115 µM), usual class: inhibitors; note: nearly all actives have a fitted effect of over 65% in size
Target sequence (P08659 whole entry, looked up): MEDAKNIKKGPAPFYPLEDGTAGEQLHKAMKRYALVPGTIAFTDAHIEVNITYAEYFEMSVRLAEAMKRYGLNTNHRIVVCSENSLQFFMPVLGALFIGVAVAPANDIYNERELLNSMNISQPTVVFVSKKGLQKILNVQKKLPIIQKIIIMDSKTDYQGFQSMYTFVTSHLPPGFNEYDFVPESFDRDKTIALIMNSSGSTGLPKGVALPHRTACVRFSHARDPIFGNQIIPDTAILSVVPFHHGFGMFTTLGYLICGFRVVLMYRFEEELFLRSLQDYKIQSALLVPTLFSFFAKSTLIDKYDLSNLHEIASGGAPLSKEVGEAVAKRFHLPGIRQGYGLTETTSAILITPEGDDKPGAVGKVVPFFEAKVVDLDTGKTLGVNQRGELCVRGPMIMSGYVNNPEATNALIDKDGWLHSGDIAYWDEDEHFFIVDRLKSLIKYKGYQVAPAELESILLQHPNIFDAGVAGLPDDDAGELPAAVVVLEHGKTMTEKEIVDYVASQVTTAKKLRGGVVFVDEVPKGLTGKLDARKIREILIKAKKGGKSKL
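FLuc 10nM, D-luciferin 10uM, ATP 10uM, Mg acetate 10mM, Tris acetate pH 7.5, Tween/BSA; cpd qHTS; enzyme added last; CCD luminescence.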
3T3 cytotox: kills NIH 3T3 cells; NIH 3T3 viability, CellTiter-Glo ATP luminescence, 48-72 h; Potency, µM (top dose mostly 96.7 µM), hits mostly inhibitors; actives 4.3% (n = 94,000); note: nearly all actives have a fitted effect of over 55% in size
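Cells were seeded at 400 per well, treated with pin-transferred compound, and kept 48 or 72 hr at 37 °C before CellTiter-Glo addition and luminescence imaging of cellular ATP.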
A number is an active result; . = inactive; ? = inconclusive; / = no result shown; ! = a repeat was not active; [ ] = remark or other dose. Unless noted, calls come from the whole dose curve; as a rule, active = well fitted curve in the direction sought with a large enough effect; inconclusive = small, poorly fitted or top-dose-only effect, or another doubt; inactive = no such curve, though single readings can be large; an effect the other way counts as inactive or inconclusive.

SMILES	NPR1 antag	GPT2 inh	HEK cytotox	Luciferase inh	3T3 cytotox
O=C(c1cc(F)ccc1F)N1CCCC(Cc2nncn2CC2CC2)C1 (stereo not given)	.	.	.	.	.
Cc1ccccc1-c1[nH]nc2ncc(-c3cccc(F)c3)nc12	.	.	63µM	20µM	?
COc1ccccc1-c1noc(CCC(=O)N2CCC(Cc3noc(C)n3)CC2)n1	.	.	.	.	.
COc1cccc(-c2ccc(CN3CCCC(NC(=O)c4ccccc4F)C3)cc2)c1 (stereo not given)	/	.	40µM	/	?
CC(C)C(=O)Nc1ccc(C2(C(=O)O)CCC2)cc1	.	.	.	.	.
N#Cc1ccc(CN2CCC3(COc4ccccc4C(=O)N3)C2)cc1 (stereo not given)	?	.	63µM	.	32µM
COc1ccc(-c2[nH]nc3ncc(-c4ccc(CO)cc4)nc23)cc1F	.	.	35µM	.	28µM
Cc1ccc(C(=O)N2CCc3sc(C(=O)NC(C)c4ccccc4)cc3C2)cc1 (stereo not given)	.	.	?	.	?
O=c1c2nc(Nc3cccc(F)c3)ccc2ncn1-c1cccnc1	?	.	?	.	?
COc1ccccc1-c1ccc2c(C(=O)N3CCC(Cc4ccccc4)CC3)nn(C)c2n1	/	.	79µM	/	?
O=C(N1CCC(Cc2nc(C3CCOCC3)no2)CC1)C1(c2ccccc2)CC1	.	.	.	.	.
CC1CCN(CCCNC(=O)C2CCCN(S(=O)(=O)c3cn(C)cn3)CCC(=O)NCC2)CC1 (stereo not given)	.	.	.	.	.
CCCc1ccc(S(=O)(=O)N2CCC(c3c[nH]c4c(C)cccc34)CC2)cc1	.	.	50µM	.	?
CN1CCN(Cc2ccc(Nc3cnc4ccc(-n5ccnc5)nn34)cc2)CC1	.	.	50µM	?	?
Cc1cc(C)n(CCc2c(-c3ccccc3)ncn2CCCc2cccnc2)n1	.	.[11.5 µM]	.	.	50µM
Cc1cc(C(=O)N2CCC(Cc3ccc(C(N)=O)cc3)CC2)n(C)n1	.	?	?	.	.
O=C1CCN(C(=O)c2ccco2)CCOCCN1	.	.	.	.	.
CC(C)(C)NC(=O)C[C@@H]1CCNC[C@@H]1Cc1cc(COc2ccccc2)on1	.	.	?	.	.
COc1ccc(-c2cc(-c3ccccc3O)cn3cncc23)cc1	.	.	100µM	.	?
Cc1ccc(-c2c(C(=O)NCc3cccc(C(F)(F)F)c3)nc3sccn23)cc1	/	.	22µM	/	?
O=C(c1ccsc1)N1CCc2c(nc3cc(-c4ccccc4Cl)[nH]n3c2=O)C1	.	.	.	35µM	40µM
Cc1ccc(NC(=O)NCCc2ncc(C)n2C2CCC2)cc1C	.	.	79µM	.	.
Cn1ncc2c(N[C@@H](Cc3ccccc3)C(N)=O)nc(-c3ccncc3)nc21	.	?	32µM	.	?
O=C(Cc1ccc(Cl)cc1)N1CCC(N2CCCCCC2=O)CC1	.	.	.	.	.
COc1ccc(-c2[nH]nc3ncc(-c4cccnc4)nc23)cc1F	.	.	?	.	?
SMILES	NPR1 antag	GPT2 inh	HEK cytotox	Luciferase inh	3T3 cytotox
COc1cccc(NC(=O)Cn2c(=O)c3c(n2Cc2ccccc2)CN(Cc2ccccc2)CC3)c1	.	.	?	?	.
OCCc1ccc(Nc2cnc3ccc(N4CCOCC4)nn23)cc1	.	.	.	.	?
CCNC(=O)C1CCN(C(=O)c2ccc3nc(-c4ccccc4)cn3c2)C1 (stereo not given)	.	.	.	35µM	.
Cc1ccc([S+](=O)([O-])NC2CCCN(c3ccc4nnc(-c5ccccc5)n4n3)C2)cc1 (stereo not given)	/	/	25µM	/	?
CC(C)(C)OC(=O)N1CC(Nc2ccc(O)cc2)C1	/	.	45µM	/	28µM!
c1ccc(-c2cc3c(cn2)NCCN(CC2CC2)C3)cc1	.	.	.	?	?
CC(=O)N1CCN(Cc2ccc(-c3cnc4c(OCc5ccccc5)nccn34)cc2)CC1	.	.	40µM	?	32µM
Cc1cnc(Nc2ccc(N3CCN(C)CC3)cc2)nc1Nc1cccc(S(=O)(=O)NC(C)(C)C)c1	/	19µM	/	/	/
Clc1ccc(CNc2nc(-c3ccccc3)no2)cc1	.	.	?	16µM	?
COc1ccc(C(=O)N2CCC3(C2)C(=O)Nc2ccccc23)cc1 (stereo not given)	/	.	.	/	?
COc1cccc(CNC(=O)CNC(=O)c2cccc(-c3ccc(C(F)(F)F)cc3)c2)c1	/	.	22µM	/	?
O=C1CCN(C(=O)c2ccccc2)CCCC(C(=O)NCCCN2CCCc3ccccc32)CCN1 (stereo not given)	.	.	?	?	?
CN1CCC(Cn2ccc3c(N4CCOCC4)nc(-c4cccc5[nH]ncc45)cc32)CC1	.	.	?	.	45µM
CNC(=O)[C@@H]1C[C@@H](n2cc(CN(C)C(=O)c3cccc(F)c3F)nn2)CN1	.	.	.	.	.
CCn1nccc1C(=O)N1CCCN(S(=O)(=O)c2ccccc2)CCC(=O)NCC1	.	.	.	.	.
CC1=C[C@@H](CN2CCN(CCO)CC2)[C@H](C(C)C)C[C@H]1Cc1nnc(Cc2c[nH]c3ccccc23)o1	.	.	?	.	28.2µM
Cc1ccc([S+](=O)([O-])NC2CCN(CCn3nc4n(c3=O)CCCC4)C2)cc1 (stereo not given)	/	/	.	/	.
COC[C@@H]1[C@H](NC(=O)c2cn(CCN3CCNCC3)nn2)[C@@H]2CCO[C@H]12	.	.	.	.	.
CC1=CC(=O)CC(C)(C)C1CCC(C)O[C@@H]1O[C@H](CO)[C@@H](O)[C@H](O)[C@H]1O (stereo not given in full)	/	.	/	/	/
COc1ccc(C2(C(=O)NC3CCCN(c4ncccn4)C3)CC2)cc1 (stereo not given)	.	.	?	.	.
O=C(NCc1cccc(C(F)(F)F)c1)c1ccc2nnc(-c3cc[nH]c3)n2c1	/	.	?	/	?
Cc1cccc(CN2CCCC(O)(CNCc3ncccc3C)C2=O)c1 (stereo not given)	.	.	?	.	14µM
COC(=O)[C@@H]1[C@H]2C[C@@H]3c4[nH]c5ccccc5c4CCN3C[C@@H]2CC[C@@H]1O	/	.	/	/	/
O=c1n(-c2ccc(F)cc2F)nc2n1CCN(Cc1ccccc1)C2	.	.	3.16µM	?	6.31µM
CC1=C[C@@H](CNC(=O)CC(C)(C)CC(=O)O)[C@H](C(C)C)C[C@H]1Cc1nc2ccccc2n1C	.	.	.	.	?
Cc1cc(CNC(=O)c2ccc(S(=O)(=O)NCC(F)F)cc2)on1	.	.	.	.	.
O=C(c1ccc(F)cc1)N1CCC[C@H](c2nc(-c3ccc(F)cc3)no2)C1	/	.	/	/	/
